Screens deposited in PubChem by National Center for Advancing Translational Sciences (NCATS).
nsP2pro primary: Primary qHTS for inhibitors of NSP2Pro chikungunya virus (CHIKV). Polyprotein P1234 (Chikungunya virus (strain S27-African prototype)), Q8JUX6. FRET peptide cleavage, nsP2pro, fluorescence 1 h. 31,000 compounds, 1.1% hits. Potency, µM (doses to about 24.9 µM), actives largely listed as inhibitors; further: nearly all actives have a fitted effect of over 60% in size
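Recombinant nsP2pro (150 nM) was preincubated with compound 15 min at room temperature in 10 mM Tris-HCl pH 8.0, 0.01% Tween 20. Peptide 2 FRET substrate (2.5 uM) was then added and fluorescence read after 1 h. Seven-point series, up to 25 uM.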
CHIKV nsP2 cell: Secondary cell base assay for inhibitors of NSP2Pro Chikungunya virus (CHIKV). shares compounds with nsP2pro primary. cell-based CHIKV nsP2 protease reporter assay. Potency, µM (highest dose often 51.1 µM), hits mostly inhibitors. 450 compounds, 10% hits. AID 1964100, 2024; further: nearly all actives have a fitted effect of over 70% in size
CHIKV NSP2 FL: Selectivity profile for inhibitors of NSP2Pro chikungunya virus (CHIKV): Full length NSP2 enzyme counterscreen (CHIKV-NSP2); shares compounds with nsP2pro primary; Potency, µM (titrated, usually from 50.7 µM), actives largely listed as inhibitors; AID 1964101, 2024; Full-length CHIKV NSP2 protease enzymatic counterscreen; 410 compounds, 39% hits; further: nearly all actives have a fitted effect of over 65% in size
Furin counter: Selectivity profile for inhibitors of NSP2Pro chikungunya virus (CHIKV): Human furin counterscreen. shares compounds with nsP2pro primary. Recombinant human furin enzymatic counterscreen, fluorogenic substrate. Potency, µM (series often up to 50.6 µM), hits mostly inhibitors. 410 compounds, 6% hits. AID 1964102, 2024
NS23 peptide cs: Selectivity profile for inhibitors of NSP2Pro chikungunya virus (CHIKV): Endogenous NS2/3 peptide Counterscreen; shares compounds with nsP2pro primary; Purified CHIKV nsP2 protease, endogenous NS2/3 peptide cleavage; Potency, µM (doses to about 51 µM), hits mostly inhibitors; 410 compounds, 34% hits; AID 1964103, 2024; further: nearly all actives have a fitted effect of over 55% in size
Papain counter: Selectivity profile for inhibitors of NSP2Pro chikungunya virus (CHIKV): Papain Counterscreen; shares compounds with nsP2pro primary; purified papain protease activity, enzymatic inhibition; Potency, µM (titrated, usually from 51 µM), actives largely listed as inhibitors; 410 compounds, 5% hits; AID 1964104, 2024
nsP2pro conf qHTS: Confirmatory qHTS for inhibitors of NSP2Pro chikungunya virus (CHIKV). shares compounds with nsP2pro primary. CHIKV nsP2 protease enzymatic activity, qHTS. Potency, µM (doses to about 25.5 µM), usual class: inhibitors. 410 compounds, 43% hits. AID 1964105, 2024; further: nearly all actives have a fitted effect of over 75% in size
HCV NS3 4A cs: Selectivity profile for inhibitors of NSP2Pro chikungunya virus (CHIKV): NS34A-HCV Counterscreen; HCV NS3/4A protease biochemical counterscreen; Potency, µM (top dose mostly 50.9 µM), hits mostly inhibitors; 410 compounds, 20% hits; AID 1964106, 2024; shares compounds with nsP2pro primary; further: nearly all actives have a fitted effect of over 55% in size
Numbers stand for hits; – = inactive; ? = inconclusive; ! = repeats disagree; [ ] = dose if it differs, or a comment. Many of the other results were omitted from the sample, so hits are more common in it than they were. The call rests on the fitted dose curve.

SMILES | nsP2pro primary | others
Cc1noc(C)c1[S+](=O)([O-])N1CCn2c(nn(-c3ccc(C(F)(F)F)cc3)c2=O)C1 | –
COc1ccc(CN2CCCC3(C2)CN(C)C(=O)O3)cc1C(=O)O (stereo not given) | –
COc1ccnc(-c2nnc3ccc(Nc4cc(OC)c(OC)c(OC)c4)nn23)c1 | –
CC(C)=CCCC1(C)C=Cc2c(O)c3c(c(CC=C(C)C)c2O1)OC12C(=CC4CC1C(C)(C)OC2(C/C=C(/C)C(=O)O)C4=O)C3=O (stereo not given) | ? | CHIKV nsP2 cell=?;CHIKV NSP2 FL=–;Furin counter=–;NS23 peptide cs=?;Papain counter=–;nsP2pro conf qHTS=?;HCV NS3 4A cs=–
CCOC(=O)c1noc2ncn(Cc3cccc(C#N)c3)c(=O)c12 | –
CNc1nc2c(s1)C(c1ccccc1F)CC(=O)N2 (stereo not given) | 1.6µM | CHIKV nsP2 cell=–;CHIKV NSP2 FL=3.3µM;Furin counter=–;NS23 peptide cs=4.6µM;Papain counter=–;nsP2pro conf qHTS=2.8µM;HCV NS3 4A cs=?
Cc1ccc(-c2cccc(CN3CCCC(c4nc5ccc(C)cc5c(=O)[nH]4)C3)c2)c(C)c1 (stereo not given) | –
CN1CC2(CCN(Cc3ccc(-c4ccc(Cl)cc4)o3)C2)OC1=O (stereo not given) | 13µM
CC(C)C(=O)NCC1(N(C)C)CCCCC1 | –
Cc1ccc(NC(=O)CN2C(=O)N/C(=C\c3cccn3-c3ccc(C(=O)NC#N)cc3)C2=O)cc1 | –
COCCn1c(C)cc(O)c(C(c2ccccc2OC)N2CCN(c3ccccc3)CC2)c1=O (stereo not given) | ? | CHIKV nsP2 cell=–
CS(=O)(=O)Nc1ccc2oc3c(OC(F)F)ccc(C(=O)Nc4c(Cl)cncc4Cl)c3c2c1 | –
O=C(O)C(c1ccc2c(c1)OCCO2)N1CCCN(c2ncccn2)CC1 (stereo not given) | –
CC(C)n1nc(Cc2cccc3ccccc23)c2c(N)ncnc21 | –
Cc1ccc(C)c(N2CCN(C(=O)Cn3ncc4ccsc4c3=O)CC2)c1 | –
CN(CC1CCCN(CCc2cccc(C(F)(F)F)c2)C1)C(=O)c1ccc2[nH]ccc2c1 (stereo not given) | –
c1ccc(Cn2c(-c3ccc(OCC(C4CCNCC4)n4c(-c5ccccc5)nc5ccccc54)cc3)nc3ccccc32)cc1 (stereo not given) | –
CCOc1cc(S(=O)(=O)n2ccnc2C(C)C)ccc1Cl | 8.9µM | CHIKV nsP2 cell=–;CHIKV NSP2 FL=16µM;Furin counter=–;NS23 peptide cs=?;Papain counter=–;nsP2pro conf qHTS=?;HCV NS3 4A cs=9.2µM
O=C(O[C@@H]1Cc2c(O)cc(O)cc2O[C@@H]1c1cc(O)c(O)c(O)c1)c1cc(O)c(O)c(O)c1 | 4.4µM! | CHIKV nsP2 cell=–;CHIKV NSP2 FL=?;Furin counter=?;NS23 peptide cs=5.8µM;Papain counter=?;nsP2pro conf qHTS=4.5µM;HCV NS3 4A cs=?
C/C(=C\c1ccc2c(c1)OCCO2)C1Nc2cccc3cccc(c23)N1 | –
O=C(Nc1ccc(Cl)cc1)c1ccc2c(c1)N(Cc1ccccc1)CCS2 | –
COCCN1C(=O)c2ccccc2C(C(=O)NCc2ccc(Cl)cc2)C12CCCC2 (stereo not given) | –
Cc1cccc(-c2cccc(CN3CCC(N[S+](=O)([O-])c4c(C)noc4C)CC3)c2)c1 | –
CCOc1ccc(CCNC(=O)c2cc3sccc3n2Cc2ccncc2)cc1OCC | –
Cc1ccc(CN2C[C@]34C=C[C@H](O3)C(C(=O)N(C)Cc3ccsc3)C4C2=O)cc1C (stereo not given in full) | –
COc1ccc(-c2ncc(CN3CCCC4(C3)CN(C)C(=O)O4)cn2)cc1 (stereo not given) | –
COCCN1C(=O)CO[C@H]2CN(c3ncccn3)C[C@H]21 | 7.9µM | CHIKV nsP2 cell=–;CHIKV NSP2 FL=33µM;Furin counter=?;NS23 peptide cs=?;Papain counter=–;nsP2pro conf qHTS=16µM;HCV NS3 4A cs=?
